# In the supplement of paper PMC11219838:
# Unmarked numbers belong to inactive results.
# Key:
# Details in all cases: 60 µM; 5 days; temperature: 20 °C
# [1] = system: Meloidogyne hapla J2; assay: proportion of mobile M. hapla J2 relative to DMSO control (fraction of DMSO control); higher = more viable, less nematicidal, active = 0.7 or less
# How it was run: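 Compound was pinned to 60 µM final (0.6% v/v DMSO) into 96-well wells, each holding about 25 M. hapla J2 in distilled water. Plates were sealed and shaken for 5 days at 20 °C and 200 rpm, then given 2 µL 1 M NaOH per well. Microscopic mobility scores were normalised to the mean of the plate's own DMSO wells, eight per plate, with two biological replicates averaged.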
# [2] = system: Caenorhabditis elegans dauer (daf-2(e1370)); assay: proportion of mobile C. elegans dauer larvae relative to DMSO control (fraction of DMSO control); higher = more viable, less nematicidal, active = 0.63 or less; extreme values may be limits of the assay
# How it was run: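 Synchronized C. elegans daf-2(e1370) larvae were held at 25 °C for 48 h on MYOB plates with E. coli OP50 to form dauers, and about 20 dauers were added per 96-well well in liquid NGM. Compound was pinned to 60 µM final (0.6% v/v DMSO), and sealed plates were shaken at 200 rpm for 5 days at 20 °C. The proportion of mobile worms was scored under a dissection microscope relative to DMSO controls and averaged over two biological replicates.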
# [3] = system: Ditylenchus dipsaci; assay: proportion of mobile D. dipsaci (mixed stage) relative to DMSO control (fraction of DMSO control); higher = more viable, less nematicidal, active = 0.86 or less; extreme values may be limits of the assay
# How it was run: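 Mobility values are relative to DMSO controls and are averages of two biological replicates. For each well of a 96-well plate, about 20 D. dipsaci worms, grown on pea plants in Gamborg B-5 agar and funnel-extracted into water, were dispensed in distilled water. Plates received pinned compound at 60 µM final with 0.6% v/v DMSO and were sealed and shaken at 200 rpm for 5 days at 20 °C before 2 µL 1 M NaOH was added and mobile worms were scored by microscope.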
SMILES,proportion of mobile M. hapla J2 [1],proportion of mobile C. elegans dauer larvae [2],proportion of mobile D. dipsaci [3]
COc1ccc(-c2noc(CSc3nc(C)cc(C)n3)n2)cc1,0.992,1,0.833 (active)
Cc1cc(Br)ccc1OCc1nc(-c2ccncc2)no1,1.01,1,1
N#Cc1cccc(CSc2nnc(-c3ccncc3)o2)c1,0.745,1,1
Cc1ccc(-c2noc(C3CCCCC3)n2)cc1,1.05,1,1
CC(C)Oc1ccc(-c2nc(-c3cccnc3)no2)cc1,0.899,0 (active),0.675 (active)
Clc1cc(Br)ccc1OCc1nc(-c2cccnc2)no1,1.04,1,1
O=C(CSc1nnc(-c2ccco2)o1)Nc1ccc(Br)cn1,0.756,1,1
Clc1ccc(-c2noc(-c3ccccc3Cl)n2)cc1,0.927,1,1
O=C(CSc1nnc(-c2ccc(Cl)cc2)o1)c1ccccc1,0.772,1,1
O=C(NCCc1ccccc1)c1ccccc1-c1nc(-c2ccccc2Cl)no1,0.669 (active),1,1
Brc1ccc(-c2noc(COc3ccc4c(c3)OCO4)n2)cc1,1.06,1,1
CC(=O)Nc1ccc(NC(=O)c2ccccc2-c2nc(-c3cccc(C)c3)no2)cc1,1.01,1,1
Cc1ccc(NC(=O)CSc2nnc(-c3ccncc3)o2)cc1Cl,0.939,1,1
O=C(Nc1ccccc1-c1nc(-c2cccnc2)no1)c1ccc(Cl)cc1,0.98,1,1
Cc1ccccc1OCc1nc(-c2ccc(Cl)cc2)no1,1.04,1,1
CCOc1ccccc1-c1nnc(SCC(=O)Nc2ccccc2)o1,0.907,1,1
Cc1ccc(-c2noc(-c3cccc(Br)c3)n2)cc1,1.04,1,1
Cc1cc(OCc2nc(-c3ccccc3)no2)ccc1Cl,0.844,1,1
Cc1ccc(-c2nnc(SCC(=O)Nc3cc(C)c(C)cc3Br)o2)cc1,0.792,1,1
COc1cccc(-c2nnc(SCc3ccccc3C)o2)c1,1.01,1,1
CC(C)(C)c1ccc(-c2nc(-c3ccncc3)no2)cc1,1.03,1,1
Clc1cccc(-c2nc(-c3cccnc3)no2)c1,0.312 (active),1,1
CCOc1cc(-c2nc(-c3ccc(OC)cc3)no2)cc(OCC)c1OCC,0.998,1,1
Cc1ccc(-c2nc(-c3ccncc3)no2)cc1Cl,0.852,1,1
Cc1ccc(-c2nc(-c3ccc4c(c3)OCO4)no2)cc1,1,1,1

SMILES,proportion of mobile M. hapla J2 [1],proportion of mobile C. elegans dauer larvae [2],proportion of mobile D. dipsaci [3]
O=C(Nc1ccccc1-c1nc(-c2ccncc2)no1)c1cccc(Cl)c1,1.04,1,1
CCOC(=O)c1ccc(NC(=O)c2ccccc2-c2nc(-c3cccc(C)c3)no2)cc1,0.777,1,1
c1ccc(-c2noc(C3COc4ccccc4O3)n2)cc1 (centres undefined),0.953,0.539 (active),1
CC(Oc1ccc(Br)cc1)c1nc(-c2ccncc2)no1 (centres undefined),0.719,0 (active),1
Cc1ccccc1-c1nc(-c2ccc(Cl)cc2)no1,0.841,1,1
COc1ccccc1-c1nc(-c2ccc(C)cc2)no1,1.01,1,1
Cc1cccc(-c2noc(-c3ccc(Cl)cc3)n2)c1,1.05,1,1
CCOc1nc(-c2ccc(C)cc2)ccc1-c1noc(-c2ccc(F)cc2)n1,0.829,1,1
COc1cccc(-c2noc(COc3cc(C)ccc3C)n2)c1,0.873,1,1
COc1ccccc1-c1nnc(SCC(=O)Nc2ccc(F)cc2)o1,0.995,1,1
c1ccc(CSc2nnc(-c3ccccc3)o2)cc1,1.04,1,0.864
Cc1ccc(-c2nnc(SCC(=O)Nc3c(C)cc(C)cc3C)o2)cc1,0.979,1,1
COc1ccc(-c2noc(-c3ccc(C)cc3)n2)cc1,0.998,1,0.932
Cc1ccc(C)c(-c2nc(-c3cccnc3)no2)c1,1.06,0.727,1
COc1cccc(-c2noc(COc3ccc(C)c(C)c3)n2)c1,1.06,1,1
CCc1cccc(CC)c1NC(=O)CSc1nnc(-c2ccccc2OC)o1,0.758,1,1
O=C(c1ccccc1-c1nc(-c2ccc(Cl)cc2)no1)N1CCCCC1,0.941,1,1
c1ccc(CSc2nnc(-c3cccnc3)o2)cc1,0.391 (active),1,1
CCOc1nc(-c2ccc(C)cc2)ccc1-c1noc(-c2cccnc2)n1,0.842,1,1
Cc1cc(C)c(C)c(OCc2nc(-c3cccnc3)no2)c1,0.58 (active),1,1
O=C(CSc1nnc(-c2ccc(Cl)cc2)o1)Nc1ccc(F)cc1,0.912,1,1
COc1ccc(CCC(=O)Nc2ccc(-c3noc(COc4ccccc4C)n3)cc2)cc1,0.898,1,1
CCC(=O)Nc1ccccc1-c1nc(-c2cccnc2)no1,1.02,1,1
CCCCC(=O)Nc1ccccc1-c1nc(-c2ccccn2)no1,1.06,1,1
COc1cccc(-c2noc(COc3ccc(C)cc3)n2)c1,0.769,1,1

SMILES,proportion of mobile M. hapla J2 [1],proportion of mobile C. elegans dauer larvae [2],proportion of mobile D. dipsaci [3]
C(=C\c1ccccc1)/CSc1nnc(-c2ccncc2)o1,0.979,1,1
CCOc1ccc(-c2nc(-c3ccccc3C)no2)cc1,0.692 (active),1,1
Cc1ccc(NC(=O)CSc2nnc(-c3ccco3)o2)cc1Cl,0.96,1,0.5 (active)
Cc1ccc(-c2nnc(SCC(=O)NCc3ccccc3)o2)cc1,1.04,1,1
Clc1ccccc1-c1nc(-c2ccc3c(c2)OCO3)no1,0.983,1,1
Brc1ccc(-c2noc(-c3ccco3)n2)cc1,1.01,0 (active),0.875
CSc1ccccc1-c1nc(-c2cccnc2)no1,1.07,0.684,1
COc1ccc(Cl)cc1-c1noc(-c2ccccc2)n1,1.02,1,1
CC(=O)Nc1cccc(-c2nnc(SCc3ccc(F)cc3)o2)c1,0.959,1,1
COc1nc(C)ccc1-c1noc(-c2ccccc2Br)n1,0.917,1,1
CCOC(=O)c1c(NC(=O)CSc2nnc(-c3ccc(Cl)cc3)o2)sc(C(C)=O)c1C,0.809,1,1
Brc1cccc(-c2nc(-c3ccccc3)no2)c1,1.02,1,1
Fc1ccc(-c2noc(-c3ccc(Br)cc3)n2)cc1,1.04,1,1
CCn1c(SCc2ccc(OC)cc2)nnc1-c1ccco1,0.611 (active),1,1
COc1ccccc1-c1nc(-c2ccccc2)no1,1,1,1
COc1ccc(Cl)cc1-c1nnc(SCC(=O)Nc2nccs2)o1,0.826,1,1
O=C(CSc1nnc(-c2ccccc2)o1)Nc1ccc2ccccc2c1,1.01,1,1
Clc1cccc(OCc2nc(-c3cccs3)no2)c1,0.942,0.5 (active),1
COc1ccccc1CC(=O)Nc1ccc(-c2noc(-c3ccc(Cl)cc3)n2)cc1,0.938,1,1
CCNC(=O)c1ccccc1-c1nc(-c2ccc(OC)cc2)no1,0.785,1,1
COc1ccccc1-c1noc(-c2ccccc2F)n1,0.91,1,1
Cc1ccc(-c2noc(CSc3nc(C)cc(C)n3)n2)cc1,0.974,1,1
Brc1ccc(CSc2nnc(-c3cccnc3)o2)cc1,0.911,1,1
